Test results reported in ChEMBL document CHEMBL3988442, “University of Dundee, Small-Polar-MMV Screening Library” (2021).
Hit rate of the full screen: of about 48,000 compounds, about 13,000 (27%) showed an effect of 50% or more. This is one part of the list.

System: Wolbachia pipientis
Assay: Anti-Wolbachia Cell-Based Screen
Format: functional
Set-up: scale not given: in the data most compounds retested in dose-response had high values
Settings: 5 µM

| SMILES | Percent Effect |
| --- | --- |
| O=C(O)C(F)(F)F.O=C(O)C(F)(F)F.O=C1N(c2ccsc2)CCC12CCCN(Cc1cccnc1)C2 (stereo unspecified) | 4.008% |
| Fc1cccc(O[C@@H]2C[C@H]3CN(Cc4ccncc4)CCN3C2)c1.O=C(O)C(F)(F)F.O=C(O)C(F)(F)F.O=C(O)C(F)(F)F | -7.787% |
| Cc1c(C2SCC(=O)Nc3c2cnn3C(C)(C)C)cnn1C (stereo unspecified) | 122.6% |
| O=C(c1ccc[nH]1)N1CCCC2(CCCN2Cc2cccnc2)C1 (stereo unspecified) | 22.1% |
| Cc1cnc(N2C[C@H]3CCN(CC4CC4)C[C@@H]3C2)nc1.O=C(O)C(F)(F)F | 6.173% |
| O=C1CSC(c2ccc(O)cc2)c2sccc2N1 (stereo unspecified) | -5.574% |
| CNC(=O)C1CCC2(CCNCC2)C1.O=C(O)C(F)(F)F (stereo unspecified) | 1.559% |
| Cl.NC1(c2nc(C(F)(F)F)cc(=O)[nH]2)CCCCC1 | -23.28% |
| c1cncc(NCCNC2CCCNC2)c1 (stereo unspecified) | 1.696% |
| CC(C)N1CCC2(CC1)C(=O)N(CCN(C)C)c1ccccc12.O=C(O)C(F)(F)F.O=C(O)C(F)(F)F | 103.6% |
| Cc1noc(C)c1CN1CC[C@H]2[C@H]1CCN2CC1CCOCC1.O=C(O)C(F)(F)F.O=C(O)C(F)(F)F | 115.6% |
| O=C(O)C(F)(F)F.O=C(O)C(F)(F)F.c1cncc(COCC2CC[C@H]3[C@H]2OCCN3Cc2ccoc2)c1 (stereo partly specified) | 109.4% |
| Cc1noc(C)c1CN1CCOC2(CCCN(c3nncs3)C2)C1.O=C(O)C(F)(F)F (stereo unspecified) | -6.2% |
| COc1cc(OC)cc(C2SCC(=O)Nc3ccsc32)c1 (stereo unspecified) | -4.704% |
| CCc1noc(CN2CCN(C(=O)Cc3ccc(F)cc3)CC2)n1 | -6.192% |
| CC(C)N1CCC(N(C)c2ccnc(N(C)C)n2)CC1 | 15.64% |
| Cc1noc(C)c1CN1CCO[C@H]2[C@H](Oc3ccccn3)CC[C@@H]21.O=C(O)C(F)(F)F.O=C(O)C(F)(F)F | -5.059% |
| O=C1CO[C@@H]2CN(C3CCOCC3)C[C@H]2N1Cc1ccncc1 | 117.1% |
| Cc1noc(C)c1CN1C[C@@H]2CN(C(=O)c3cscn3)C[C@@H]2C1 | -4.527% |
| Cl.O=C(N1CCOCC1)N1CCCC2(CCCNC2)C1 (stereo unspecified) | -22.36% |
| O=C(NCc1ccccn1)[C@@]12CCO[C@@H]1CCN(C1CCCC1)C2.O=C(O)C(F)(F)F.O=C(O)C(F)(F)F | 86.28% |
